# Tgondii IFNg: T. gondii growth inhibition under IFN-gamma; Toxoplasma gondii growth in IFN-gamma-treated host cells; hits give low values; activity change, negative = inhibition, % (test concentration not listed); hit rate 3.8% among 69,000; in the data active = activity change below about -70%, passing the limit was not always enough;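 note: host cells are HeLa cells infected with Toxoplasma gondii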
# Numbers without * were called inactive; i = inactive; ! = not active in a repeat. The sample as a whole holds a higher share of hits than the screen did.
SMILES,Tgondii IFNg
CCn1c(-c2cc(NC(=O)c3cncc(Br)c3)n[nH]2)cc2ccccc21,-103*
COc1cccc(NC(=O)Nc2ccc3c(c2)C(=O)N(C)C[C@H](OC)[C@H](C)CN[C@@H](C)CO3)c1,19
Cc1ccc(-c2nc(NC(=O)c3cc(C(C)(C)C)nn3C)sc2C)cc1Cl,-78*
O=c1c(Nc2ccccc2)c(Nc2ccccc2)c1=O,-82*
COc1ccc(CN2CC[C@H]3[C@@H](CO[C@H]3CC(=O)NC3CC3)C2)cc1,2
Cc1nc(-c2ccc(F)cc2)sc1CCNC(=O)C12CC3CC(CC(C3)C1)C2,-91*
Nc1ncnc2c1c(-c1cnc3[nH]ccc3c1)nn2C1CCCC1,-77*
Cc1ccc(-c2nc(CCNC(=O)c3ccc(C)c(C)c3)cs2)cc1,i
c1ccc(-c2nc3ccccc3nc2-c2cccc3ccccc23)cc1,27
CN(Cc1ccc(-n2cccn2)cc1)Cc1cccc2nonc12,11
CSc1ncc(C(=O)N(C)C(C)Cc2ccccn2)cn1 (centres undefined),-7
CCc1ccc(NC(=O)Cn2c(=O)cc(C(=O)N3CCCC3)c3ccccc32)cc1,-48
Cc1ccc(Nc2nc(Nc3ccc(C)cc3)nc(Sc3nncn3C)n2)cc1,-75*
Cc1ccc(NC(=O)CN2C(=O)CCc3cc(S(=O)(=O)N4CCCCC4C)ccc32)cc1 (centres undefined),3
CCc1oc2c(Cl)cc(-n3cnnc3)cc2c1C,-85*
CC(C)c1cc(C(=O)N2CCCC(c3[nH]ncc3-c3ccccc3)C2)on1 (centres undefined),-4
Cc1ccccc1-c1ccc([C@@H]2[C@@H](CO)N3CCCCN(S(=O)(=O)Cc4ccccc4)C[C@H]23)cc1,-60
Cc1nc(CCNC(=O)C2CCN(C(=O)c3cccc(F)c3)CC2)cs1,-3
CCC(=O)N1CCc2c([nH]c3ccccc23)C12C(=O)Nc1ccc(Br)cc12 (centres undefined),-48
CCCc1ncc(-c2ccncc2C)c(C2CCCN2C(=O)c2sc(NC)nc2C)n1 (centres undefined),-13
COc1ccc(S(=O)(=O)N2CCC3(CC2)Nc2ccc(Cl)cc2-n2cccc23)cc1,-52
CCN(CC)c1ncnc2c1cnn2CC(=O)NCc1ccc(C(F)(F)F)cc1,56
COc1ccc2nc(C)cc(Nc3ccccc3O)c2c1,-63
Cc1cccc(NC(=O)c2nnn(Cc3nc(-c4ccc(Cl)cc4)oc3C)c2C)c1C,-4
CC(C)C[C@H](NC(=O)[C@@H](NC(=O)c1cccc(-c2ccccc2)n1)[C@@H](C)O)B(O)O,-64
SMILES,Tgondii IFNg
CCn1c(CC2CCNCC2)nn(CC2CC(c3ccccc3)=NO2)c1=O (centres undefined),-3
COc1ccc(OC)c(CNC(=O)c2nc(N3CCOCC3)c3ccccc3n2)c1,-40
CCOC(=O)c1sc2sc(-c3ccn[nH]3)c(C)c2c1C,-110*
Cc1nc2n(c(=O)c1CCN1CCC(c3noc4cc(F)ccc34)CC1)CCCC2O (centres undefined),23
Cc1ccc2c(c1)c1c3n2CCN=C3CCC1,-21
C[C@H](CO)N1C[C@H](C)[C@@H](CN(C)Cc2ccc(F)cc2)Oc2cc(C#CC(C)(C)O)ccc2S1(=O)=O,-95*
O=c1[nH]c2ccccc2c(O)c1-c1nc(-c2ccc(F)c(Cl)c2)no1,34
CC(C)Cc1noc(C(C)NC2CCN(c3ccc4c(c3)OCO4)CC2)n1 (centres undefined),-2
CC1CCCCN1S(=O)(=O)c1ccc2c(c1)CCC(=O)N2CC(=O)NCc1ccc(F)cc1 (centres undefined),-28
CCOC(=O)c1c(NC(=O)c2ccccc2)sc(C(=O)Nc2ccccc2)c1C,3
CCCCn1c(=O)cc(O)c2ccccc21,-3
COc1ccc(-c2nc3c(s2)CN(S(=O)(=O)c2cc(C)cc(C)c2)CC3)cc1,-116*
OCC1OC(n2cnc3c(NC4CCCC4)nc(Cl)nc32)C(O)C1O (centres undefined),2
Cn1nccc1-c1ccc2nc(C3CCN(CCO)CC3)nn2c1,102
Cn1cnc(S(=O)(=O)N2CCCN(C(=O)OC(C)(C)C)CC2)c1,3
CCc1nc(CNC(=O)c2cc(-c3cccnc3)nc3ccc(C)cc23)no1,11
Cc1ccc2[nH]c(-c3nc(CCN(C)C(=O)c4cccn4C)no3)cc2c1,48
COc1ccc(CNCc2cccc(OC)c2OC)cc1,-7
CCC1=C[C@@H]2CN(C1)Cc1c([nH]c3ccccc13)[C@@](C(=O)OC)(c1cc3c(cc1OC)N(C)[C@H]1[C@@](O)(C(=O)OC)[C@H](OC(C)=O)[C@]4(CC)C=CCN5CC[C@]31[C@@H]54)C2,-74*
Cc1oc(-c2ccc(NC(=O)c3ccccc3)cc2)nc1Cn1cccn1,20
Cc1ccc(C(=O)NCc2cccnc2)cc1C,47
Cc1nc(N(C)C)nc2c1COCC21CCN(c2ncccn2)C1 (centres undefined),2
COc1ccc(/C=C/C(=O)N2CCc3c(cnc(C)c3CNC(=O)CN3CCCCC3)C2)cc1,6
Cc1nn(-c2ccccc2)c(C)c1CCC(=O)Nc1nnc(-c2ccccc2F)s1,-16
OC1(c2ccccc2)c2ccccc2-c2ccccc21,26
SMILES,Tgondii IFNg
CCn1cc(Cn2ccnc2-c2cccc(Cn3cccn3)c2)cn1,4
CN1C(=O)c2cc(NC(=O)c3ccc(C(F)(F)F)cc3)ccc2OC[C@H]2O[C@@H](CC(=O)NCc3ccc4c(c3)OCO4)CC[C@H]21,-28
O=C(c1nc2c(s1)CCCN2CC1CC1)N1CCOCC1,-3
Cc1c(-c2ccccc2)sc(N)c1C#N,-12
NC(=O)C1CCN(CCS(=O)(=O)c2ccccc2)CC1,49
O=C(CSC12CC3CC(CC(C3)C1)C2)N1CCn2cncc2C1,-12
CSCCC(C(=O)N(C)CC1OCCc2ccccc21)n1cnnn1 (centres undefined),-4
Cc1ccc(N2C(=O)CC3(CCN=N3)C2=O)cc1Cl (centres undefined),15
Nc1nc(N)c(Cc2ccccc2)cc1Cc1ccccc1,160
CC(=O)N1CCOC(Cc2cccc(C(F)(F)F)c2)C1 (centres undefined),-3
O=C(C1CC1)N1CCC2(COCc3cnc(N4CCOCC4)nc32)C1 (centres undefined),0
CCOc1ccc(-c2nc(CN3CCc4c(sc5c4CCCC5)C3c3ccccc3)c(C)o2)cc1 (centres undefined),-7
CN(c1ncccn1)C1COC2(CCN(C(=O)c3ccc[nH]3)C2)C1 (centres undefined),1
Cc1cc(=O)c2cc(Cl)ccc2s1,59
Nc1ccc2ncnc(NCCc3ccc(Oc4ccccc4)cc3)c2c1,-71*
O=C(O)c1ccccc1Nc1ccccc1,-13
CCn1c(C2CCCNC2)nn(CCC(=O)N2CCCC2)c1=O (centres undefined),0
Cc1ccc(Nc2nc(C(=O)NCc3ccc(C)o3)nc3ccccc23)cc1,-13
CN1C(=O)CC2C1CCN2C(=O)c1ccc[nH]1 (centres undefined),94
CCOc1ccccc1-c1nc(Cn2ccn3nc(-c4cccs4)cc3c2=O)c(C)o1,-87*
Cc1cc2cc3c(cc2n2c(=O)n(Cc4ccccn4)nc12)OCO3,-45
COc1cccc([C@H](O)C2CCN(CCc3ccc(F)cc3)CC2)c1OC,10
COc1ccc2c(c1)NC1(CCN(C(=O)Cc3ccc(F)cc3)CC1)c1cccn1-2,-84*
C[C@H]1C[C@H]2CN(C(=O)c3ccc4c(c3)OCO4)C[C@H]2O1,24
CN1C(=O)c2cc(NC(=O)Nc3cccc(C#N)c3)ccc2OC[C@H]2O[C@@H](CC(=O)Nc3ccc4c(c3)CCC4)CC[C@@H]21,-58
Cc1ccccc1S(=O)(=O)N1CCCn2nc(C(=O)N3CCCC3)cc2C1,1

# Screens: PubChem, Broad Institute
